Compound activity: PubChem, Sanford-Burnham Center for Chemical Genomics
This is a sample that favours compounds with a hit; in the whole collection about 2% have one here.
A3G deaminase = inhibitors of human APOBEC3G DNA deaminase; Q9HC16; recombinant A3G, ssDNA deamination FAM/TAMRA fluorescence; inhibition, % at 20 µM; 330,000 compounds, 0.28% hits; AID 493012;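 active = inhibition of at least 40% at 20 µM, with no more than 30% in the related APOBEC3A deaminase screen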
Target sequence (Q9HC16 whole entry, looked up): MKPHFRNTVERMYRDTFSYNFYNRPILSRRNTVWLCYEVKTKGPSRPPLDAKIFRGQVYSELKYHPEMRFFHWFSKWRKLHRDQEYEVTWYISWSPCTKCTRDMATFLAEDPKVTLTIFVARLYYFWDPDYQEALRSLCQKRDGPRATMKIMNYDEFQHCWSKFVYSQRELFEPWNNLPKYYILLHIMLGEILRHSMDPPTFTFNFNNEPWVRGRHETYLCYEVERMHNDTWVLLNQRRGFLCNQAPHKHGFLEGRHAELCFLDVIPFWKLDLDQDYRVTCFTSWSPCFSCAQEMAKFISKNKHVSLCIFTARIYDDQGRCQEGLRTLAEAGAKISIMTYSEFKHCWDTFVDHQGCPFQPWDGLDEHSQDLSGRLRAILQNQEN
Neddyl block = cullin neddylation inhibition; TR-FRET cullin neddylation, biochemical; P61081+Q13564; 360,000 compounds, 0.58% hits; inhibition, % at 25 µM; in the data active = inhibition above about 36%
GC-B act = GC-B (human) receptor activation; P20594; HEK293-GC-B cells, CNP EC30, cGMP TR-FRET; 0% at EC30 CNP, 100% saturating CNP; activation, % at 10 µM; 370,000 compounds, 0.11% hits;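 active = activation at 10 µM reaching about 35% in either raw or pattern-adjusted values, limit read from the data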
A3A deaminase = human APOBEC3A DNA deaminase inhibition; P31941; recombinant A3A, FAM/TAMRA ssDNA deamination fluorescence; inhibition, % at 20 µM; 330,000 compounds, 0.41% hits;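 active = at least 40% inhibition at 20 µM here, with at most 30% in a related deaminase screen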
GC-A act = GC-A (human) enzyme activation. HEK293 GC-A cells, cGMP TR-FRET, EC30 ANP; 0% at EC30 ANP, 100% saturating ANP. AID 1671463. 370,000 compounds, 0.14% hits. P16066. activation, % at 10 µM; in the data active = activation above about 40%
PfGluPho inh = PfG6PD (Plasmodium falciparum) enzyme inhibition; PfGluPho enzyme, NADPH resazurin-diaphorase fluorescence; inhibition, % at 20 µM; 350,000 compounds, 0.78% hits; AID 504690;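 active = inhibition reaching at least a set limit at 20 µM in the primary screen, cut at about 59% in these data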
APOBEC3A confirm = confirmation of human APOBEC3A DNA deaminase inhibitors | AID 493151 | inhibition, % at 20 µM | shares compounds with A3A deaminase | recombinant A3A, ssDNA deaminase UDG fluorescence assay | 1,400 compounds, 63% hits;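 active = inhibition reaching a set limit, 80% of the first screen's cutoff, at 20 µM in any replicate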
UDG ctr A3A = inhibits UDG, flagging false APOBEC3A inhibitors | shares compounds with A3A deaminase | UDG counterscreen, FAM/TAMRA uracil oligo fluorescence | inhibition, % at 20 µM | 1,000 tested, under 10 active | AID 504714; call rule not given here
Numbers stand for hits; 0 = inactive; - = no result shown.

SMILES | A3G deaminase | Neddyl block | GC-B act | A3A deaminase | GC-A act | PfGluPho inh | APOBEC3A confirm | UDG ctr A3A
COc1cccc2sc(Nc3nc(-c4ccncc4)cs3)nc12 | 0 | 0 | 0 | 45 | 0 | 0 | 24 | 0
NC(=O)C[n+]1cccc(C(=O)Nc2ccccc2)c1 | 0 | 0 | 0 | 76 | 0 | 0 | 78 | 0
COC(C(=O)Nc1ccc(Cl)cc1C)c1ccccc1 (configuration not stated) | 0 | 0 | 0 | 53 | 0 | 0 | 0 | -
Cc1cc(-c2n[nH]c(=S)n2N=Cc2ccc(-c3ccccc3)cc2)n[nH]1 | - | - | 0 | - | 0 | - | - | -
COC(=O)C1CN(Cc2ccc(F)cc2)CCS(=O)(=O)N1Cc1ccc(C)cc1 (configuration not stated) | - | - | 0 | - | 0 | - | - | -
COc1ccc(CNc2nc3c(c(=O)[nH]c(=O)n3C)n2CCCc2ccccc2)cc1 | 0 | 0 | 0 | 0 | 0 | 0 | - | -
COc1ccc(N2CC(C(=O)Nc3ccc(S(=O)(=O)N4CCOCC4)cc3)CC2=O)cc1 (configuration not stated) | 0 | 0 | 0 | 48 | 0 | 0 | 0 | -
Cc1[nH][nH]c(=O)c1N=Nc1ccccc1Cl | 0 | 0 | 0 | 0 | 0 | 0 | - | -
COc1ccc(Cl)cc1C(=O)NNC(=O)c1csc(N2CCOCC2)n1 | 0 | 0 | 0 | 41 | 0 | 0 | 0 | 0
Clc1ccc([C@H]2OC[C@@]3(CNCCc4c[nH]c5ccccc45)CS[C@H](c4ccc(Cl)cc4)N23)cc1 | - | - | 0 | - | 0 | - | - | -
CC(NC(=S)Nc1ccc(F)cc1)c1ccccc1 (configuration not stated) | 0 | 0 | 0 | 88 | 0 | 0 | 0 | 0
O=S(=O)(c1ccc(N2CCOCC2)c(Cl)c1)N1CCOCC1 | 0 | 0 | 0 | 0 | 0 | 0 | - | -
CCc1n(CC(O)COCC2CC=CCC2)c2ccccc2[n+]1C (configuration not stated) | 0 | 0 | 0 | 62 | 0 | 0 | 70 | 0
CC(C)(C)C(=O)OC12CCCN(C1)/C(=C/c1ccc(C#N)cc1)C2 (configuration not stated) | - | - | 0 | - | 0 | - | - | -
Cn1cccc/c1=N\c1cccc[n+]1C | 0 | 0 | 0 | 49 | 0 | 0 | 65 | 0
CC(C)(C)c1ccc(-n2nc(C(N)=O)c(O)cc2=O)cc1 | 0 | 0 | 0 | 0 | 0 | 0 | - | -
COc1ccc(CCNC(=O)CN(C2CCCCC2)S(C)(=O)=O)cc1OC | 0 | 0 | 0 | 44 | 0 | 0 | 58 | 0
CS(=O)(=O)c1ccc2sc(NC(=O)c3cc4ccccc4o3)nc2c1 | 0 | - | 0 | 53 | 0 | 0 | 0 | -
COCCN(CCOC)C(=O)c1sc2nc(-c3ccccc3)cn2c1C | 0 | 0 | 0 | 0 | 0 | 0 | - | -
COC(=O)[C@]12C[C@H](CC(=O)NCC3CCCCC3)C(=O)N(Cc3ccc(Cl)cc3Cl)C1=C[C@H](C(C)C)O[C@@H]2C1CC1 | - | - | 0 | - | 0 | - | - | -
Cc1[nH]c(=O)c(C#N)c(C)c1CCC(=O)NCc1ccc(Cl)cc1 | 0 | 0 | 0 | 71 | 0 | 0 | 0 | 0
CC1=CC(C)(C)[N+](C)(C)c2ccccc21 | 0 | 0 | 0 | 77 | 0 | 0 | 72 | 0
COc1ccc(OCc2nnc3n2N=C(c2ccc(OC)cc2)CS3)cc1 | 0 | 0 | 0 | 0 | 0 | 0 | - | -
O=C(CCN1CCN(c2ccccc2)CC1)Nc1ccc(Cl)cc1 | 0 | 0 | 0 | 0 | 0 | 0 | - | -
COC(=O)C[C@H]1CC[C@H]2[C@H](COc3ccc(NS(=O)(=O)c4cccc(OC)c4)cc3C(=O)N2C)O1 | - | - | 0 | - | 0 | - | - | -
CCc1ccc(NC(=O)Nc2c(C)n(C)n(-c3ccccc3)c2=O)cc1 | 0 | 0 | 0 | 0 | 0 | 0 | - | -
Cc1ccc(S(=O)(=O)[N-]c2nc3ccccc3nc2-n2cc[n+](Cc3ccccc3)c2)cc1 | 0 | - | 0 | 0 | 0 | 0 | - | -
CCCCn1nc(NC(=O)COC)c2cc3ccc(C)cc3nc21 | 0 | - | - | 47 | - | 0 | 67 | 0
